Common to all, as to test: Cytotoxic Profiling of Annotated Libraries Using Quantitative High-Throughput Screening (AID 1296008); note: nearly all actives have a fitted effect of over 60% in size
Conditions in all cases: Five cell lines viability, CellTiter-Glo ATP luminescence, 48-72 h; max response: active compounds read low
On the technique in general: Cellular ATP, detected with luciferase, serves as a proxy for viable cell number.

For one experiment, the system named is CRL-7250. The method, boiled down: (§1)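 Cells exposed to compounds for 48 or 72 hr at 37 degrees Celsius. Viability read as ATP-coupled luminescence with CellTiter-Glo after 10 min at room temperature.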
Another experiment relates to HEK293. The method, boiled down:
as §1

A further experiment concerns HaCat. The method, boiled down:
as §1

A further experiment has as its system KB-3-1. The method, boiled down:
as §1

In the next experiment the test system is NIH3T3. In a few lines:
as §1

Records with an inconclusive call do not appear. A number with no mark means an inactive call. Active and inactive are the calls of the source. Calls come from the whole dose curve; as a rule, active = well fitted inhibition curve with a large enough effect; inconclusive = small, poorly fitted or top-dose-only effect; inactive = flat fitted curve, though single readings scatter.
% is set by controls: 0 for no effect and ±100 for the full control effect; potency is the fitted concentration of half-maximal effect.

For `COc1ccc2c(OC)c3ccoc3nc2c1OC`, the max response in the experiment with CRL-7250 is -6.93%; with HEK293, -25.3%; in the experiment with HaCat, -7.51%; with KB-3-1, 4.27%; in the experiment with NIH3T3 it was -9.34%.

`C=C1C(=O)O[C@@H]2/C=C(\C)C(=O)/C=C/[C@](C)(O)C[C@@H](OC(=O)C(C)C)[C@@H]12`: the Potency with CRL-7250 is 4.04 µM (active); with HEK293, 805 nM (active); in the experiment on HaCat it was 2.02 µM (active); with KB-3-1, 7.18 µM (active); in the experiment with NIH3T3 it was 2.55 µM (active).

For `CC1(C)CC[C@]2(C(=O)O)[C@H](O)C[C@]3(C)C(=CCC4[C@@]5(C)CC[C@H](O[C@@H]6O[C@H](CO[C@@H]7OC[C@H](O)[C@H](O)[C@H]7O[C@@H]7OC[C@@H](O)[C@H](O)[C@H]7O)[C@@H](O)[C@H](O)[C@H]6O[C@@H]6O[C@H](CO)[C@@H](O)[C@H](O)[C@H]6O)C(C)(C)C5CC[C@]43C)[C@@H]2C1` (stereo not given in full), the max response was -10.1% in the experiment with CRL-7250; -1.49% with HEK293; -11.7% with HaCat; 4.84% in the experiment on KB-3-1; -6.3% in the experiment with NIH3T3.

As for `O=C1Nc2ccccc2C(O)(c2ccccc2)C1O` (stereo not given), the max response was 0.0908% in the experiment on CRL-7250; -7.58% in the experiment with HEK293; -18.6% in the experiment with HaCat; 2.02% with KB-3-1; -2.57% in the experiment on NIH3T3.

In the case of `C/C(=C/CO)CC[C@@H]1[C@@](C)(O)CCC2C(C)(C)CCC[C@]21C` (stereo not given in full), the max response in the experiment on CRL-7250 was 1.57%; in the experiment with HEK293, 4.02%; in the experiment with HaCat, 0.603%; in the experiment with KB-3-1, 5.46%; with NIH3T3 it was -10.9%.

For `CC(=O)O[C@H]1[C@H](O[C@H]2[C@@H]3C=CO[C@@H](O[C@@H]4O[C@H](CO)[C@@H](O)[C@H](O)[C@H]4O)[C@@H]3[C@@]3(CO)O[C@@H]23)O[C@@H](C)[C@H](OC(=O)/C=C/c2ccccc2)[C@H]1OC(=O)/C=C/c1ccccc1`, the max response with CRL-7250 is -1.73%; in the experiment on HEK293, -0.402%; in the experiment on HaCat, -13%; with NIH3T3, 0.432%. Besides, the compound was called inactive with KB-3-1.

For `CC(C)=CC/C=C(\C)[C@H]1CC[C@]2(C)[C@@H]1[C@H](O)C[C@@H]1[C@@]3(C)CC[C@H](O)C(C)(C)[C@@H]3[C@@H](O[C@@H]3O[C@H](CO)[C@@H](O)[C@H](O)[C@H]3O)C[C@]12C`, the max response is 2.02% with CRL-7250, -11.4% in the experiment on HEK293, 4.08% in the experiment on HaCat and -21.6% in the experiment on NIH3T3. Further, the compound was classed as inactive with KB-3-1.

As to `CC(=O)OC[C@H]1O[C@H](O[C@]2(CO)O[C@H](CO)[C@@H](OC(=O)/C=C/c3ccccc3)[C@@H]2O)[C@H](O)[C@@H](O)[C@@H]1O`, the max response in the experiment with CRL-7250 was -26.1%; in the experiment on HEK293, 2.62%; in the experiment with HaCat it was -2.48%; with NIH3T3, -0.33%. In addition, the call in the experiment on KB-3-1 was inactive.

For the compound `CC(CCC1(O)OC2CC3C4CCC5CC(O[C@@H]6O[C@H](CO)[C@@H](O)[C@H](O)[C@H]6O[C@@H]6O[C@@H](C)[C@H](O)[C@@H](O)[C@H]6O)C(O)CC5(C)C4CCC3(C)C2C1C)CO[C@@H]1O[C@H](CO)[C@@H](O)[C@H](O)[C@H]1O` (stereo not given in full), the max response in the experiment on CRL-7250 was -4.35%; in the experiment on HEK293, 0.184%; in the experiment on HaCat, -8.4%; in the experiment with KB-3-1, -6.35%; with NIH3T3 it was -21%.

As to `OC[C@H]1O[C@@H](OC(CCCCc2ccc(O)cc2)CCc2ccc(O)cc2)[C@H](O)[C@@H](O)[C@@H]1O` (stereo not given in full), the max response with CRL-7250 is -35.2%; in the experiment on HEK293, -49.4%; with HaCat it was -20.5%; in the experiment on NIH3T3, -27.4%. For the same compound, the compound was called inactive in the experiment on KB-3-1.

Take `C[C@@H]1O[C@@H](O[C@H]2[C@H](O)[C@@H](O[C@@H]3O[C@H](CO)[C@@H](O)[C@H](O[C@@H]4O[C@H](CO)[C@@H](O)[C@H](O)[C@H]4O)[C@H]3O)[C@H](O[C@H]3CC[C@@]4(C)C(=CC[C@@H]5C4CC[C@@]4(C)C5C[C@@H]5OC6(CC[C@@](C)(CO[C@@H]7O[C@H](CO)[C@@H](O)[C@H](O)[C@H]7O)O6)[C@@H](C)[C@@H]54)C3)O[C@@H]2CO)[C@H](O)[C@H](O)[C@H]1O` (stereo not given in full): the max response was -2.4% in the experiment on CRL-7250; 3.47% in the experiment on HEK293; -19% with HaCat; 4.11% with KB-3-1; 3.35% with NIH3T3.

Take `CC1=C(C)C(=O)OC(C(C)C2CCC3C4C5OC5C5(O)CC(OC6OC(CO)C(OC7OC(C)C(O)C(O)C7O)C(O)C6O)CC(O)C5(C)C4CCC23C)C1` (stereo not given): the compound was called inactive with CRL-7250 and with KB-3-1. Besides, the max response with HEK293 is -0.932%; in the experiment on HaCat, 4.81%; with NIH3T3 it was 3.69%.

As to `Cn1ncnc1COc1nn2c(-c3cc(F)ccc3F)nnc2cc1C(C)(C)C`, the max response in the experiment with CRL-7250 was -15.8%; in the experiment with HEK293 it was 0.514%; with HaCat, -21.7%; with KB-3-1, 8.68%; with NIH3T3, -2.09%.

Turning to `O=C(O)C(O[C@@H]1O[C@H](CO[C@@H]2O[C@H](CO)[C@@H](O)[C@H](O)[C@H]2O)[C@@H](O)[C@H](O)[C@H]1O)c1ccccc1` (stereo not given in full), the max response was -5.65% in the experiment on CRL-7250; -7.94% with HEK293; -3.34% with HaCat; 7.09% in the experiment on KB-3-1; 1.38% in the experiment with NIH3T3.

`C[C@@H]1O[C@@H](O[C@H]2[C@H](O)[C@@H](O)[C@H](OC[C@H]3O[C@@H](OC(=O)[C@]45CCC(C)(C)C[C@H]4C4=CCC6[C@@]7(C)CC[C@H](O[C@@H]8OC[C@H](O)[C@H](O[C@@H]9O[C@H](CO)[C@@H](O)[C@H](O)[C@H]9O)[C@H]8O)[C@@](C)(CO)C7CC[C@@]6(C)[C@]4(C)CC5)[C@H](O)[C@@H](O)[C@@H]3O)O[C@@H]2CO)[C@H](O)[C@H](O)[C@H]1O` (stereo not given in full): in the experiment on CRL-7250, the compound was classed as inactive. The max response with HEK293 was -14.9%; with HaCat, -0.978%; in the experiment on KB-3-1, 8.88%; in the experiment on NIH3T3, -6.93%.

Consider `CC(C)=CCC/C(C)=C/CCC1(C)Oc2c(c(O)cc3c2CN(C(CCC(=O)O)C(=O)O)C3=O)CC1O` (stereo not given), for which the max response in the experiment with CRL-7250 was -8.75%; with HEK293 it was -4.48%; in the experiment with HaCat, -10.3%; in the experiment on NIH3T3, -11%. The result in the experiment with KB-3-1 was inactive.

Values taken from PubChem BioAssay (NCATS).
